From PubChem BioAssay (Tox21)
Results filed as inconclusive are left out. Activity calls are given as the source filed them. The call rests on the fitted dose curve; in most records, active means well fitted cell-killing curve with a large enough effect in the repeat runs; inconclusive means weak or mixed curves, or effect the other way; inactive means no such curve, though single readings can be large or run the other way.

Test: qHTS assay to identify small molecule antagonists of the vitamin D receptor (VDR) signaling pathway - cell viability counter screen (AID 743225); further: nearly all actives have a fitted effect of over 50% in size
Settings: VDR-bla HEK293T viability, CellTiter-Glo luminescence, 16 h; series mostly up to 61 µM
Excerpt: U.S. Tox21 Program National Center for Advancing Translational Sciences [NCATS] NIH Chemical Genomics Center [NCGC] U.S. Environmental Protection Agency [EPA] National Institutes of Environmental Health Sciences [NIEHS] National Toxicology Program [NTP] U.S. Food and Drug Administration [FDA] Tox21 Assay Overview: The vitamin D receptor (VDR), a member of nuclear hormone receptor superfamily, plays a critical role in calcium homeostasis and bone metabolism. It is also involved in cell differentiation and growth, and thrombogenicity. To identify the compounds that inhibit VDR signaling, the VDR-UAS-bla HEK 293T cell line (Invitrogen, Carlsbad, CA, USA) containing a beta-lactamase reporter gene under the control of an upstream activator sequence (UAS) was used to screen the Tox21 10K compound library. The cytotoxicity of the Tox21 compound library against the VDR-bla cell line was tested in parallel by measuring the cell viability using CellTiter-Glo assay (Promega, Madison, WI) in the same wells.
Tox21 Assay Protocol Summary: VDR-bla cells were dispensed at 2,000 cells/5 uL of assay medium per well into black wall/clear-bottom 1536-well plates using a Multidrop Combi (Thermo Fisher Scientific, Waltham, MA) dispenser. After the assay plates were incubated at a 37C and 5% CO2 for 4 h, 23 nL of compounds dissolved in DMSO, positive controls or DMSO only was transferred to the assay plate by a Pintool station (Kalypsys, San Diego, CA), followed by addition of 1 uL of 1-alpha, 25-Dihydroxy Vitamin D3 (3 nM, final concentration in the wells) using a Bioraptr Flying Reagent Dispenser (FRD) workstation (Beckman Coulter, Indianapolis, IN). The plates were incubated at 37C and 5% CO2 for 16 h, and then 1 uL of LiveBLAzerTM B/G FRET substrate was added using a Bioraptr FRD. The plates were incubated at room temperature for 2 h and fluorescence intensity was measured by an Envision plate reader (PerkinElmer, Shelton, CT). For cell viability readout that measures cytotoxicity, 3 ul/well of CellTiter-Glo reagent was added into the assay plates using a Bioraptr FRD. After 30 min incubation at room temperature, the luminescence intensity in the plates was measured using a ViewLux plate reader (PerkinElmer).

SMILES | outcome
CC(Oc1cc(Cl)ccc1Cl)C(=O)O (stereo not given) | inactive
CC(C)OC(=O)OCOP(=O)(CO[C@H](C)Cn1cnc2c(N)ncnc21)OCOC(=O)OC(C)C | inactive
CCC(C)C(C)=O (stereo not given) | inactive
C=C(C)[C@@H]1CC=C(C)CC1 | inactive
COC(=O)/C=C\C(=O)O | inactive
N#Cc1ccccc1O | inactive
CC(=O)CC(=O)OC(C)(C)C | inactive
CCCCCCC1(C)CCC(=O)O1 (stereo not given) | inactive
O=C1NC(c2ccccc2)(c2ccccc2)C(=O)N1COP(=O)(O)O | inactive
CC1=NN(c2ccc(S(=O)(=O)O)cc2)C(=O)C1 | inactive
CC(=O)OCC(=O)Nc1cc(C#N)cc(NC(=O)COC(C)=O)c1Cl | inactive
CCCCC1CCC(O)CC1 (stereo not given) | inactive
O=C(CN1CCNCC1)NC1CCCCC1 | inactive
C=C(C)C1CC=C(C)C(=O)C1 (stereo not given) | inactive
CN(C)CCCO[C@@H]1[C@H]2OC(C)(C)O[C@H]2O[C@@H]1C(O)CO (stereo not given in full) | inactive
Cc1ccnc(N)c1 | inactive
CCO[Si](CC)(OCC)OCC | inactive
CCC(C)OC(C)CC (stereo not given) | inactive
CC1(C)CC(OC(=O)CCCCCCCCC(=O)OC2CC(C)(C)NC(C)(C)C2)CC(C)(C)N1 | inactive
Cn1c(=O)c2[nH]c(Br)nc2n(C)c1=O | inactive

SMILES | outcome
CN1C[C@@H]2C[C@H]1CN2c1cc2c(cc1F)c(=O)c(C(=O)O)cn2C1CC1 | inactive
Cn1c(=O)c2c(ncn2CCO)n(C)c1=O | inactive
CC(C)=CCC/C(C)=C/COC=O | inactive
CCc1occc(=O)c1O | inactive
CCNC(=O)NCc1cccc(Cl)c1 | inactive
C/C=C(\C)C(=O)OCCc1ccccc1 | inactive
O=C1CCC(=O)N1Cl | inactive
CCC(=O)c1c(O)cc(O)cc1O | inactive
CCCCCCCCCCOC(C)=O | inactive
CC1=C(C(=O)O)N2C(=O)[C@@H](NC(=O)[C@H](N)C3=CCC=CC3)[C@H]2SC1 | inactive
C[C@]12CCC(=O)C=C1CC[C@H]1[C@@H]3CC[C@](O)(C(=O)CO)[C@@]3(C)C[C@H](O)[C@@]12F | inactive
COC(=O)CCCCC(CCSS/C(CCO)=C(\C)N(C=O)Cc1cnc(C)nc1N)SC(C)=O (stereo not given) | inactive
CCCCCCCCCCCCCCCCCCOCCO | inactive
C=Cc1ccc(C(C)(C)C)cc1 | inactive
CC1c2ccccc2CN1NC(=O)c1ccc(Cl)c(S(N)(=O)=O)c1 (stereo not given) | inactive
C[Si]1(C)O[Si](C)(C)O[Si](C)(C)O[Si](C)(C)O[Si](C)(C)O1 | inactive
O=C=NCC1CCCC(CN=C=O)C1 (stereo not given) | inactive
CC(O)CC(C)O (stereo not given) | inactive
CCC[C@@H]1C[C@@H](C(=O)N[C@@H]([C@H]2O[C@H](SC)[C@H](O)[C@@H](O)[C@H]2O)[C@@H](C)O)N(C)C1 | inactive
CC(C)Nc1ccccc1 | inactive
